# In PubChem BioAssay AID1159580 (chemical genetic matrix, 2015):
# “And” between values parts separate entries of the source, which are not always exact repeats. Equal entries are not always repeated. Hit rate of the full screen: of about 5,500 compounds, about 2,000 (36%) were called active. Inconclusive results (about 18%) are left out. The list shows a part of the results. Values without a mark were called inactive. Cut-off read from the data, not from the text of the source: active = normalized growth mostly below about 0.91 (no sharp cut-off); inconclusive = no clear call, values can overlap the other calls; inactive = mostly above about 0.92.
# Test: chemical genetic growth profiling, strain panel (AID 1159580);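 note: tested at 20 µM; growth read once vehicle control cultures reached saturation at 30 °C; 1 = growth at the plate median or of vehicle wells; lower values mean less growth of the strain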
# Conditions: growth OD
structure (smiles),measurement,setting,value
CC(CN1c2ccccc2Sc2ccccc21)N(C)C (configuration not stated),normalized growth,"S. cerevisiae deletion strains, locus YKL009W, strain mrt4, active compounds read low",0.924
same,normalized growth,"S. cerevisiae deletion strains, locus YKL068W, active compounds read low",0.982
same,normalized growth,"S. cerevisiae deletion strains, locus YKL085W, strain MDH1 (second series), active compounds read low",0.965
same,normalized growth,"S. cerevisiae deletion strains, locus YKL085W, strain MDH1, active compounds read low",0.965
same,normalized growth,"S. cerevisiae deletion strains, locus YKL160W, strain elf1, active compounds read low",0.913
same,normalized growth,"S. cerevisiae deletion strains, locus YKL190W, strain CNB1, active compounds read low",0.995
same,normalized growth,"S. cerevisiae deletion strains, locus YKR001C, strain vps1, active compounds read low",0.968
same,normalized growth,"S. cerevisiae deletion strains, locus YKR026C, strain gcn3, active compounds read low",0.972
same,normalized growth,"S. cerevisiae deletion strains, locus YKR091W, strain srl3, active compounds read low",0.983
same,normalized growth,"S. cerevisiae deletion strains, locus YLL001W, strain dnm1, active compounds read low",0.879 (active)
same,normalized growth,"S. cerevisiae deletion strains, locus YLL026W, active compounds read low",0.943
same,normalized growth,"S. cerevisiae deletion strains, locus YLL041C, strain sdh2, active compounds read low",0.982
same,normalized growth,"S. cerevisiae deletion strains, locus YLR027C, strain aat2, active compounds read low",0.932
same,normalized growth,"S. cerevisiae deletion strains, locus YLR039C, strain RIC1, active compounds read low",1.23
same,normalized growth,"S. cerevisiae deletion strains, locus YLR058C, strain SHM2, active compounds read low",0.957
same,normalized growth,"S. cerevisiae deletion strains, locus YLR102C, strain apc9, active compounds read low",0.981
same,normalized growth,"S. cerevisiae deletion strains, locus YLR113W, strain HOG1, active compounds read low",1.03
same,normalized growth,"S. cerevisiae deletion strains, locus YLR221C, strain rsa3, active compounds read low",0.969
same,normalized growth,"S. cerevisiae deletion strains, locus YLR258W, strain gsy2, active compounds read low",0.974
same,normalized growth,"S. cerevisiae deletion strains, locus YLR262C, strain YPT6 (second series), active compounds read low",1.07
same,normalized growth,"S. cerevisiae deletion strains, locus YLR262C, strain YPT6, active compounds read low",1.34
same,normalized growth,"S. cerevisiae deletion strains, locus YLR268W, strain sec22, active compounds read low",0.947
same,normalized growth,"S. cerevisiae deletion strains, locus YLR320W, strain mms22, active compounds read low",0.944
same,normalized growth,"S. cerevisiae deletion strains, locus YLR330W, strain CHS5, active compounds read low",0.993
same,normalized growth,"S. cerevisiae deletion strains, locus YLR342W, strain FKS1 (second series), active compounds read low",0.928
same,normalized growth,"S. cerevisiae deletion strains, locus YLR342W, strain FKS1, active compounds read low",0.844 (active)
same,normalized growth,"S. cerevisiae deletion strains, locus YLR357W, strain rsc2, active compounds read low",0.99
same,normalized growth,"S. cerevisiae deletion strains, locus YLR370C, strain arc18, active compounds read low",0.938
same,normalized growth,"S. cerevisiae deletion strains, locus YLR371W, strain rom2, active compounds read low",0.962
same,normalized growth,"S. cerevisiae deletion strains, locus YLR384C, strain iki3, active compounds read low",0.968
same,normalized growth,"S. cerevisiae deletion strains, locus YLR418C, strain cdc73, active compounds read low",0.955
same,normalized growth,"S. cerevisiae deletion strains, locus YML016C, strain PPZ1, active compounds read low",0.985
same,normalized growth,"S. cerevisiae deletion strains, locus YML032C, strain rad52, active compounds read low",0.908
same,normalized growth,"S. cerevisiae deletion strains, locus YML120C, strain ndi1, active compounds read low",0.921
same,normalized growth,"S. cerevisiae deletion strains, locus YML124C, strain tub3, active compounds read low",0.983
same,normalized growth,"S. cerevisiae deletion strains, locus YMR058W, strain fet3, active compounds read low",0.94
same,normalized growth,"S. cerevisiae deletion strains, locus YMR078C, strain ctf18, active compounds read low",0.98
same,normalized growth,"S. cerevisiae deletion strains, locus YMR125W, strain sto1, active compounds read low",0.988
same,normalized growth,"S. cerevisiae deletion strains, locus YMR129W, active compounds read low",0.97
same,normalized growth,"S. cerevisiae deletion strains, locus YMR205C, strain PFK2, active compounds read low",0.968
same,normalized growth,"S. cerevisiae deletion strains, locus YMR223W, strain ubp8, active compounds read low",0.992
same,normalized growth,"S. cerevisiae deletion strains, locus YMR231W, strain pep5, active compounds read low",0.983
same,normalized growth,"S. cerevisiae deletion strains, locus YMR263W, strain SAP30, active compounds read low",0.999
same,normalized growth,"S. cerevisiae deletion strains, locus YMR307W, strain GAS1, active compounds read low",1.12
same,normalized growth,"S. cerevisiae deletion strains, locus YNL067W, strain RPL9B, active compounds read low",0.924
same,normalized growth,"S. cerevisiae deletion strains, locus YNL071W, strain lat1, active compounds read low",0.969
same,normalized growth,"S. cerevisiae deletion strains, locus YNL128W, strain TEP1, active compounds read low",1.02
same,normalized growth,"S. cerevisiae deletion strains, locus YNL175C, strain NOP13, active compounds read low",1.01
same,normalized growth,"S. cerevisiae deletion strains, locus YNL183C, strain NPR1, active compounds read low",0.964
same,normalized growth,"S. cerevisiae deletion strains, locus YNL197C, strain WHI3, active compounds read low",1.01
same,normalized growth,"S. cerevisiae deletion strains, locus YNL209W, strain ssb2, active compounds read low",0.962
same,normalized growth,"S. cerevisiae deletion strains, locus YNL224C, strain SQS1, active compounds read low",1.01
same,normalized growth,"S. cerevisiae deletion strains, locus YNL233W, strain BNI4, active compounds read low",0.925
same,normalized growth,"S. cerevisiae deletion strains, locus YNL248C, strain rpa49, active compounds read low",0.971
same,normalized growth,"S. cerevisiae deletion strains, locus YNL250W, strain rad50, active compounds read low",0.958
same,normalized growth,"S. cerevisiae deletion strains, locus YNL271C, strain bni1, active compounds read low",0.973
same,normalized growth,"S. cerevisiae deletion strains, locus YNL298W, strain CLA4, active compounds read low",0.978
same,normalized growth,"S. cerevisiae deletion strains, locus YNL307C, strain MCK1, active compounds read low",0.958
same,normalized growth,"S. cerevisiae deletion strains, locus YNL322C, strain KRE1 (second series), active compounds read low",0.976
same,normalized growth,"S. cerevisiae deletion strains, locus YNR049C, strain mso1, active compounds read low",0.977
same,normalized growth,"S. cerevisiae deletion strains, locus YNR052C, strain pop2, active compounds read low",0.976
same,normalized growth,"S. cerevisiae deletion strains, locus YOL006C, strain TOP1, active compounds read low",0.79
same,normalized growth,"S. cerevisiae deletion strains, locus YOL012C, strain htz1",1.06
same,normalized growth,"S. cerevisiae deletion strains, locus YOL147C, strain pex11, active compounds read low",0.976
same,normalized growth,"S. cerevisiae deletion strains, locus YOR001W, strain rrp6, active compounds read low",0.889 (active)
same,normalized growth,"S. cerevisiae deletion strains, locus YOR061W, strain CKA2, active compounds read low",0.955
same,normalized growth,"S. cerevisiae deletion strains, locus YOR069W, strain VPS5, active compounds read low",0.986
same,normalized growth,"S. cerevisiae deletion strains, locus YOR070C, strain gyp1, active compounds read low",0.965
same,normalized growth,"S. cerevisiae deletion strains, locus YOR080W, strain dia2, active compounds read low",0.963
same,normalized growth,"S. cerevisiae deletion strains, locus YOR083W, strain WHI5 (second series), active compounds read low",1.02
same,normalized growth,"S. cerevisiae deletion strains, locus YOR083W, strain WHI5, active compounds read low",0.898
same,normalized growth,"S. cerevisiae deletion strains, locus YOR106W, strain vam3, active compounds read low",0.884
same,normalized growth,"S. cerevisiae deletion strains, locus YOR136W, strain idh2, active compounds read low",0.968
same,normalized growth,"S. cerevisiae deletion strains, locus YOR144C, strain elg1, active compounds read low",0.989
same,normalized growth,"S. cerevisiae deletion strains, locus YOR184W, strain ser1, active compounds read low",1.01
same,normalized growth,"S. cerevisiae deletion strains, locus YOR231W, strain MKK1, active compounds read low",1.01
same,normalized growth,"S. cerevisiae deletion strains, locus YOR265W, strain rbl2, active compounds read low",0.955
same,normalized growth,"S. cerevisiae deletion strains, locus YOR270C, strain vph1, active compounds read low",0.998
same,normalized growth,"S. cerevisiae deletion strains, locus YOR290C, strain snf2, active compounds read low",0.96
same,normalized growth,"S. cerevisiae deletion strains, locus YOR316C, strain cot1, active compounds read low",0.97
same,normalized growth,"S. cerevisiae deletion strains, locus YPL051W, strain arl3, active compounds read low",0.863 (active)
same,normalized growth,"S. cerevisiae deletion strains, locus YPL078C, strain atp4, active compounds read low",0.838 (active)
same,normalized growth,"S. cerevisiae deletion strains, locus YPL106C, strain sse1, active compounds read low",0.929
same,normalized growth,"S. cerevisiae deletion strains, locus YPL240C, strain hsp82, active compounds read low",0.965
same,normalized growth,"S. cerevisiae deletion strains, locus YPL241C, strain CIN2, active compounds read low",0.989 and 0.995
same,normalized growth,"S. cerevisiae deletion strains, locus YPL256C, strain CLN2, active compounds read low",1.07
same,normalized growth,"S. cerevisiae deletion strains, locus YPR119W, strain clb2, active compounds read low",0.971
same,normalized growth,"S. cerevisiae deletion strains, locus YPR141C, strain kar3, active compounds read low",0.976
same,normalized growth,"S. cerevisiae deletion strains, locus YPR163C, strain tif3, active compounds read low",0.928
same,normalized growth,"S. cerevisiae deletion strains, locus YPR167C, strain met16, active compounds read low",0.97
same,normalized growth,"S. cerevisiae deletion strains, strain wtn01, active compounds read low",0.957
same,normalized growth,"S. cerevisiae strains, strain wild type, active compounds read low",0.975
